About 25 (0.2%) of roughly 10,000 compounds were called active.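 Rule for the calls: active = top tenth filtered wells with inhibition above zero that passed visual or statistical confirmation; inactive = the rest, including hits rejected on review.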 For the sample, actives were picked, then their nearest neighbours and some compounds at random. Measured potencies and affinities stand elsewhere.
Assay: suppression of endothelial VCAM-1 upregulation – imaging, high-content imaging, pooled HUVEC, TNFa stimulus (AID 456)
Details: HUVEC TNFa-induced VCAM-1 surface expression, immunofluorescence imaging; concentration not given here

inhibition, inactive:
COc1ccc2oc(C)c(C(=O)Cn3ccnc3)c2c1
CS(=O)(=O)N1CCN(c2ccccc2NC(=O)c2cccs2)CC1
Cc1nc2ccccn2c(=O)c1CCN1CCC(C(=O)c2ccc(F)cc2)CC1
CCOc1ccc(C(c2nnnn2Cc2ccccc2)N2CCN(C(=O)c3ccco3)CC2)cc1 (stereo unspecified)
Cc1cc(NC(=O)CSc2nnc(COc3cccc(C)c3C)n2Cc2ccco2)no1
COc1ccc2ccccc2c1CN1CCN(C)CC1
CCOC(=O)c1sc(NS(=O)(=O)c2ccc(NC(C)=O)cc2)nc1C
CCOC(=O)CSc1nc2ccccc2c(=O)n1CCN1CCOCC1
CCOc1ccc(Nc2nc(Cc3nnc(SCC(N)=O)o3)cs2)cc1
Cn1c(-c2ccc(F)cc2)cnc1SCC(=O)Nc1ccccc1N1CCOCC1
Cc1cc(Cl)ccc1NC(=O)CSc1nnc(Cc2cccs2)n1Cc1ccco1
COc1ccc(Br)cc1S(=O)(=O)N1CCOCC1
O=c1[nH]c(NCc2ccccc2)nc2c1CCCC2
COc1ccccc1-c1noc(-c2ccco2)n1
COc1ccc(S(=O)(=O)Cc2ccc(C(=O)N3CCN(Cc4ccccc4)CC3)o2)cc1
O=C(CSc1nc2ccsc2c(=O)n1NC(=O)c1ccccc1)Nc1nccs1
CCOc1ccc(N(CC(=O)NC2CCCC2)S(=O)(=O)c2c(C)[nH]c(=O)[nH]c2=O)cc1
O=C(NCC1CCCO1)c1ccc(C(=O)NCC2CCCO2)cc1 (stereo unspecified)
CCn1nnc(NC(=O)c2cc3ccccc3o2)n1
CCOC(=O)Cc1nnc(NC(=O)c2ccccc2OCC)s1
COc1ccccc1C(=O)Nc1ccc(S(=O)(=O)N2CCCC2)cc1
CN(c1cccc(NC(=O)COc2ccccc2)c1)S(C)(=O)=O
COC(=O)c1ccccc1NC(=O)CSc1nc2c(c(=O)n(C)c(=O)n2C)n1C
Cc1cnc(C(=O)Nc2ccc(N3CCOCC3)cc2)cn1
CCOc1ccc(-n2cc(C(=O)Nc3cccc(C)n3)c3cc(OC)c(OC)cc3c2=O)cc1
COc1ccc(Cl)c(NC(=O)NCCN2CCN(c3ccccc3)CC2)c1
CC1(C)C(c2ccccc2)=NC(c2ccccc2)N1O (stereo unspecified)
Cc1cccn2c(=O)c3cc(C#N)c(=NC(=O)c4ccncc4)n(Cc4ccco4)c3nc12
CCS(=O)(=O)c1nc2ccccc2n1Cc1ccccc1Cl
O=C(c1cnn2c1NC(c1ccco1)CC2C(F)(F)F)N1CCN(c2cccc(Cl)c2)CC1 (stereo unspecified)
CN(C)c1ccc(C(=O)OCC(=O)NC2CCCCC2)cc1
